# Source: PubChem BioAssay (NCATS)
# Results filed as inconclusive are left out. A number with no mark means an inactive call. Activity calls are given as the source filed them. Calls follow the shape of the dose curve; as a rule, active = well fitted inhibition curve with a large enough effect; inconclusive = small, poorly fitted or top-dose-only effect; inactive = flat fitted curve, though single readings scatter.
# Tested on: Zika virus NS2B-NS3 protease
# Experiment: Primary screen GU AMC qHTS for Zika virus inhibitors (AID 1347154);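 also: 0% = no-inhibitor control and -100% = no-enzyme control; nearly all actives have a fitted effect of over 70% in size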
# Conditions: Zika NS2B-NS3 unlinked protease, AMC fluorogenic substrate; series mostly up to 54.1 µM; activity change, negative = inhibition: at the top concentration
# Source text: Avindra Nath, Ph.D., National Institute of Neurological Disorders and Stroke (NINDS), Bethesda, MD
# Radhakrishnan Padmanabhan, Ph.D., Georgetown University (GU), Washington D.C.
# Zika Virus causes congenital defects, including microcephaly and is associated with Guillain-Barre syndrome, eningoencephalitis and myelitis in infected adult. […] Using a target-based approach, we hope to establish a screening paradigm to uncover novel, cell-active NS2B-NS3 protease (Zika Virus) specific inhibitors from NCATS' collection of small molecules using qHTS.
# Early Translation Branch (ETB)
# National Center for Advancing Translational Sciences (NCATS), Rockville, MD
# National Institute of Health (NIH), Bethesda, Maryland
# Padmanabhan lab provided the NS2B hydrophilic domain and NS3 protease domain in a noncovalent complex used for the unlinked assay. Control compound aprotinin is obtained from Thermo Scientific (#78432; Waltham, Massachusetts). NS2B-NS3 AMC substrate (Bz-Nle-Lys-Arg-Arg-AMC; Nle-KRR-AMC) purchased from Bachem (#I-1995; Torrance, CA). Ac-VKTGKR-AMC purchased from Genscript or Bachem, Ac-FAAGKR-AMC purchased from Genscript, Ac-GLVKRR-AMC purchased from Genscript, Ac-LKKR-AMC purchased from Genscript.
# GU AMC unlinked NS2B-NS3 protease qHTS protocol
# Briefly, 3 microL of Zika virus unlinked NS2B-NS3 protease (25 nM for linked final concentration), in assay buffer (10 mM Tris-HCl pH 8.0 with 0.01% Tween 20) was dispensed into a 1,536-well solid-bottom black plate (Greiner Bio One, Monroe, NC). […] Plates were then read immediately on a ViewLux High-throughput CCD imager (PerkinElmer, Waltham, MA) equipped with standard UV fluorescence optics (340(30) nm excitation, 450(20) nm emission) then incubated (room temperature, protected from light) for 15 minutes (~20% conversion). The change in fluorescence intensity over the 15-minute reaction period was normalized against no-inhibitor and no-enzyme controls and the resulting percent inhibition data were fitted to a 4-parameter Hill equation. Aprotinin was used as the intraplate control.
SMILES,"activity change, negative = inhibition [%]",Potency
C/C(=C(\CCO)SS/C(CCO)=C(\C)N(C=O)Cc1cnc(C)nc1N)N(C=O)Cc1cnc(C)nc1N,2.62,–
Cc1cc(-n2nc3ccc(Cl)cc3n2)c(O)c(C(C)(C)C)c1,4.08,–
O=C(NCN1CCOCC1)c1cnccn1,-1.13,–
COc1ccccc1Oc1c(NS(=O)(=O)c2ccc(C(C)(C)C)cc2)nc(-c2ncccn2)nc1OCCO,1.03,–
CCCCCC(N)=O,-1.47,–
CC(=O)Oc1cccc(C)c1,5.01,–
CC[C@]12CCCN3CCc4c(n(c5ccccc45)[C@@](O)(C(=O)OC)C1)[C@@H]32,3.44,–
C=CCN1C[C@H](C(=O)N(CCCN(C)C)C(=O)NCC)C[C@@H]2c3cccc4[nH]cc(c34)C[C@H]21,–,inactive
O=C(/C=C/c1ccccc1)OCc1ccccc1,-8.06,–
COC(=O)c1cccnc1,-2.98,–
CCOC(=O)[C@H](CCc1ccccc1)N[C@@H](C)C(=O)N1CCC[C@H]1C(=O)O,-15.5,–
O=C(O)c1ccccc1C(=O)Nc1ccc(S(=O)(=O)Nc2nccs2)cc1,-2.27,–
CC(=O)N[C@H]1[C@H]([C@H](O)[C@H](O)CO)OC(C(=O)O)=C[C@@H]1N=C(N)N,3.3,–
CC(=O)OCC(=O)[C@@]1(O)CC[C@H]2[C@@H]3CCC4=CC(=O)C=C[C@]4(C)[C@@]3(F)[C@@H](O)C[C@@]21C,3.27,–
COc1cc(C(=O)NCCCCCC(=O)O)cc(OC)c1OC,1.29,–
CN1CCN(C(=O)C2CCCCC2)CC1,-5.2,–
O=c1[nH]cnc2nc[nH]c12,-4.47,–
Cn1cc(C(=O)[C@@H]2CCc3nc[nH]c3C2)c2ccccc21,1.2,–
Nc1ccc(S(=O)(=O)c2ccc(N)cc2)cc1,-2.42,–
Cc1ccc2c(c1)c1c3n2CCNC3CCC1 (stereo not given),-7.76,–

SMILES,"activity change, negative = inhibition [%]",Potency
CC(=O)OCC(COC(C)=O)OC(C)=O,-0.381,–
CC(C)NC[C@@H](O)COc1ccc(CC(N)=O)cc1,-3.99,–
CCc1nnc(NS(=O)(=O)c2ccc(N)cc2)s1,2.05,–
FC(F)(F)C(Cl)Br (stereo not given),0.176,–
C/C=C/C(=O)N(CC)c1ccccc1C,1.69,–
O=C(O)CCCCC1CCSS1 (stereo not given),4.5,–
C[N+](C)(C)CC[N+]1(C)Cc2c(Cl)c(Cl)c(Cl)c(Cl)c2C1,–,inactive
Cc1cc(C)c(NC(=O)CN(CC(=O)O)CC(=O)O)c(C)c1Br,-1.94,–
CCCCCCCC(=O)OCC(COC(=O)CCCCCCC)OC(=O)CCCCCCC,-5.21,–
CC1(C)S[C@@H]2[C@H](NC(=O)C(C(=O)O)c3ccccc3)C(=O)N2[C@H]1C(=O)O (stereo not given in full),-4.44,–
COc1ccccc1OC(=O)Oc1ccccc1OC,-0.417,–
CC[C@H](C)[C@H](N)C(=O)O,9.44,–
COc1ccc(-c2cc(=O)c3c(O)cc(O[C@@H]4O[C@H](CO[C@@H]5O[C@@H](C)[C@H](O)[C@@H](O)[C@H]5O)[C@@H](O)[C@H](O)[C@H]4O)cc3o2)cc1O,-8.67,–
C/C=C1\[C@H]2C=C(C)C[C@]1(N)c1ccc(=O)[nH]c1C2,4.65,–
CCCCCCCCCCCCCCCCCCO,0.409,–
CCCCOC(=O)c1ccc(N)cc1,0.602,–
CC(C)=CCC[C@@](C)(O)[C@H]1CC=C(C)CC1,0.714,–
CC(C)(C)NCC(O)COc1cccc2c1CCC(=O)N2 (stereo not given),-0.679,–
Cc1c(C(=O)NCCO)[n+](=O)c2ccccc2n1[O-],-5.63,–
CC(C(=O)O)c1ccc2c(c1)Cc1cccnc1O2 (stereo not given),-1.36,–
